Test results taken from PubChem BioAssay AID602340 (Broad Institute, 2012).
Screen size: about 330,000 compounds; about 2,600 (0.79%) were called active. Many of the other results were omitted from the sample, so actives are more common in it than they were. Unmarked numbers belong to inactive results.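 The calls were made as follows: active = mean ATP rescue above about 67%, or every replicate alone reaching that limit (limit read from the data, passing the limit was not always enough); inconclusive = no clear call, values can overlap the other calls; inactive = mean under the limit and some replicate under it.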

Assay: suppressors of statin myotoxicity in C2C12 myotubes, primary screen, cell-based, single point, plate reader (AID 602340);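 also: myotubes were challenged with 10 µM simvastatin during compound exposure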
Conditions: C2C12 myotubes + simvastatin, ATP luminescence, 48 h; at 7.49 µM; stronger effect = higher value; scaled: DMSO 0, geranylgeraniol control 100

SMILES	rescue of ATP level
CCCOc1ccc(Cn2c(O)cc(=O)[nH]c2=O)cc1	2.27%
Cc1noc(C)c1S(=O)(=O)N(C)C[C@@H]1Oc2c(NS(=O)(=O)c3cn(C)cn3)cccc2C(=O)N([C@@H](C)CO)C[C@H]1C	5.29%
O=C(NCc1nnnn1-c1ccc(Cl)cc1)c1ccc2c(c1)OCO2	-0.994%
CCc1ccc(N2CC(C(=O)N3CCCCCC3)CC2=O)cc1 (configuration not stated)	-5.19%
Cc1nn(Cc2ccccc2Cl)c(C)c1NC(=O)Cn1nc([N+](=O)[O-])c(Cl)c1C	13.1%
O=C(CN1CCOCC1)N[C@@H]1CC[C@H](CCNS(=O)(=O)c2ccccc2F)O[C@H]1CO	14.2%
O=C(NCCc1ccccc1)C1CC1	7.36%
Cc1cc(C)cc(NS(=O)(=O)Cc2ccccc2)c1	1.96%
O=C(N[C@@H]1CC[C@H](CCn2cc(-c3ccccn3)nn2)O[C@@H]1CO)c1ccccc1	0.826%
O=C(C[C@H]1CC[C@@H](NC(=O)Nc2cc(F)ccc2F)[C@@H](CO)O1)NCc1ccncn1	-2.36%
COCC(=O)N[C@H]1C=C[C@H](CC(=O)N2CCCCC2)O[C@H]1CO	6.62%
CCC(=O)Nc1ccc(C(=O)Nc2cc(C)on2)cc1	84.9% (active)
O=C(CN1CCN(c2nc(-c3ccccc3)cs2)CC1)NCc1ccc2c(c1)OCO2	124% (active)
CCOc1ccc(C(CC(=O)O)n2cnnn2)cc1OC (configuration not stated)	5.44%
COc1cccc(C(=O)Nc2ccc3c(c2)OC[C@H](C)N(C(C)=O)C[C@@H](C)[C@@H](OC)CN(C)C3=O)c1	5.61%
CCCN1[C@@H]2c3ccc(-c4ccccc4OC)c(=O)n3C[C@H]1[C@H](CO)[C@H]2C(=O)NCc1ccccn1	-9.62%
COCCn1c(CN2CCC(Cc3ccccc3)CC2)nc2c1c(=O)n(C)c(=O)n2C	70.9% (active)
CC(C)(C)c1cc(C(=O)NCc2cccnc2)ccn1	-8.85%
Cc1ccc(-n2nc3ccc(NC(=O)/C=C/c4ccco4)cc3n2)cc1C	97.3% (active)
Cc1ccc(C(=O)N2CCCC2)c(F)c1F	16.3%
COCCOCCn1cnc2ccccc21	14.6%
Cc1ccc(S(=O)(=O)NCCC(=O)Nc2ccc(C)c(Cl)c2)cc1C	1.52%
CCC(=O)Nc1ccc(C(=O)NNC(=O)c2ccc(Cl)cc2)cc1	-2.53%
CC(C)OCCCNC(=O)CN1C(=O)/C(=C/c2ccccc2F)Oc2ccccc21	-11.5%
CC=Cc1ccc2n(c1=O)C[C@@H]1[C@@H](CO)[C@H](C(=O)NCC)[C@H]2N1CCC(F)(F)F (mixture of isomers)	12.8%
COCCn1c(CN(Cc2ccccc2)Cc2ccccc2)nc2c1c(=O)n(C)c(=O)n2C	30.5%

SMILES	rescue of ATP level
COCC(=O)Nc1ccc2c(c1)OC[C@@H](C)N(C(=O)CC1CC1)C[C@@H](C)[C@@H](OC)CN(C)C2=O	15.1%
O=C(O)c1ccccc1NC(=S)NC(NC(=O)c1ccccc1[N+](=O)[O-])C(Cl)(Cl)Cl (configuration not stated)	108% (active)
CN1C(=O)c2cc(NS(=O)(=O)c3ccc(F)cc3)ccc2OC[C@@H]2O[C@@H](CC(=O)O)CC[C@H]21	1.01%
O=C(/C=C/Sc1ncn[nH]1)c1ccc(Cl)cc1	122% (active)
COc1ccc(CN2C3CCCC2CC(NC(=O)c2cccc(F)c2)C3)cc1 (configuration not stated)	9.21%
O=C(c1cc2cc(F)ccc2[nH]1)N1CCN(c2ccc(F)cc2)CC1	0.946%
O=C(c1cccnc1)N1CC[C@@H]2[C@@H](CO)Nc3ccc(-c4ccccc4)cc3[C@@H]21	2.73%
C[C@@H]1CCCCO[C@H](CN(C)C(=O)Nc2cccc3ccccc23)[C@@H](C)CN([C@H](C)CO)C(=O)c2cc(NC(=O)Nc3ccc4c(c3)OCO4)ccc2O1	-47.9%
Cc1noc(C)c1NC(=O)N(C)C[C@H]1Oc2ccc(NC(=O)Cn3cnnn3)cc2CC(=O)N([C@H](C)CO)C[C@@H]1C	3.98%
CCOc1ccc(-c2nc(C)sc2CC(=O)O)cc1	87.4% (active)
CO[C@H]1CN(C)C(=O)c2ccc(NC(=O)C3CCC3)cc2OC[C@@H](C)N(Cc2ccccn2)C[C@H]1C	9.17%
O=C(O)CC(c1ccccc1)n1cnnn1 (configuration not stated)	86% (active)
COc1ccc(S(=O)(=O)Nc2ccc3c(c2)CC(=O)N([C@H](C)CO)C[C@H](C)[C@H](CN(C)Cc2ccc(C(F)(F)F)cc2)O3)cc1	12%
O=C(CSc1nc(-c2ccco2)cc(C(F)(F)F)n1)N1CCc2ccccc2C1	2.99%
CN(C)C(=O)C[C@@H]1CC[C@H](NC(=O)NC2CCCCC2)[C@@H](CO)O1	-1.33%
O=C(NN=Cc1ccccc1O)C(=O)NN=Cc1ccccc1O	1.41%
O=C(OCCOc1ccccc1F)c1cc(S(=O)(=O)N2CCOCC2)ccc1F	12.7%
Cn1c(N)c(C(=O)COC(=O)c2ccc3ccccc3c2)c(=O)n(C)c1=O	-2.95%
O=C(N[C@H]1CC[C@@H](CCn2cc(Cc3ccccc3)nn2)O[C@H]1CO)c1cnccn1	-1.98%
CCOc1ccccc1C(=O)NC1CC2CCCC(C1)N2Cc1ccccc1 (configuration not stated)	97.4% (active)
Cc1cccc2c(=O)n3c(nc12)CCCCC3	66.7% (active)
COc1ccc(/C(C)=N/NC(=O)c2ccc3nc[nH]c3c2)cc1	-52.1%
CCCNC(=O)N1[C@H](CNC(C)=O)[C@@H](c2ccc(C3=CCCC3)cc2)[C@@H]1CO	17.7%
C[C@@H](NC(=O)[C@H]1[C@H](CO)[C@H]2Cn3c(cccc3=O)[C@@H]1N2Cc1cccnc1)c1ccccc1	-8.14%
COc1cc(C2C(C(=O)c3sc(C)nc3C)=C(O)C(=O)N2CCN(C)C)cc(OC)c1OC (configuration not stated)	116% (active)
C[C@@H]1CN([C@H](C)CO)C(=O)c2cc(C#CC3CC3)cnc2O[C@@H]1CN(C)Cc1cccc(C(=O)O)c1	-0.6%

SMILES	rescue of ATP level
Cn1c(=O)[nH]c(=O)c2c1nc(N1CCN(C(c3ccccc3)c3ccccc3)CC1)n2CCO	41.4%
CC(OC(=O)c1ccc2noc(-c3ccccc3)c2c1)C(N)=O (configuration not stated)	20.5%
Cc1noc(C)c1NC(=O)N(C)C[C@H]1Oc2c(NC(=O)c3nc4ccccc4s3)cccc2C(=O)N([C@@H](C)CO)C[C@@H]1C	-9.27%
CO[C@@H]1CN(C)C(=O)c2ccc(NS(=O)(=O)c3cccc(F)c3)cc2OC[C@H](C)N(C(=O)Cc2cccnc2)C[C@@H]1C	19.8%
CCCNC(=O)N1C[C@H](C)[C@@H](OC)CN(C)C(=O)c2ccc(NS(C)(=O)=O)cc2OC[C@@H]1C	-0.593%
COc1ccc(NC(=O)Nc2ccc3c(c2)C(=O)N([C@@H](C)CO)C[C@H](C)[C@H](CN(C)C(=O)Nc2ccccc2)OCCCC[C@@H](C)O3)cc1	0.523%
C[C@@H]1CN([C@@H](C)CO)C(=O)c2cccc(NC(=O)Nc3ccc(F)cc3)c2O[C@H]1CN(C)C(=O)Nc1ccc(F)cc1	18.2%
CCCCCC(=O)Nc1ccc(S(=O)(=O)Nc2ccc(Cl)nn2)cc1	-2.2%
CO[C@@H]1CN(C)C(=O)c2ccc(NC(=O)C3CC3)cc2OC[C@@H](C)N(Cc2ccncc2)C[C@@H]1C	6.35%
CCCNC(=O)N(C)C[C@H]1Oc2cc(C#CC(C)(C)O)ccc2S(=O)(=O)N([C@H](C)CO)C[C@@H]1C	1.69%
COC(=O)Nc1ccc(S(=O)(=O)Nc2cc(OC)nc(OC)n2)cc1	-0.957%
C[C@@H]1CN([C@@H](C)CO)C(=O)c2cc(C3=CCCCC3)cnc2O[C@H]1CN(C)CC1CCOCC1	-11.9%
CN(CCO)Cc1csc2ccc(Br)cc12	14.5%
COc1cc(=O)[nH]c(=O)n1C(=O)Cc1ccccc1	89.8% (active)
CCOC(=O)c1c(-c2ccccc2)oc2ccc(OCC(N)=O)cc12	-0.453%
CC(=O)c1c(C)n(-c2ccc(N(C)C)cc2)c2ccc(OCC(N)=O)cc12	83.1% (active)
C[C@@H]1CN([C@H](C)CO)C(=O)Cc2cc(NC(=O)CCC(F)(F)F)ccc2O[C@@H]1CN(C)Cc1ccncc1	-15.3%
CCOC(=O)C1CCN(C(=O)CSc2cc(=O)n(C)c3ccccc23)CC1	4.85%
C[C@@H]1CN([C@H](C)CO)C(=O)c2cccc(NS(=O)(=O)c3ccc(F)cc3)c2O[C@@H]1CN(C)C(=O)Nc1ccc(F)cc1	3.07%
O=C(C[C@@H]1C=C[C@H](NC(=O)Nc2ccc3c(c2)OCO3)[C@H](CO)O1)NCc1ccccc1	2.11%
C=CCN(C(=O)Nc1ccc2c(c1)nc(C)n2C)c1ccccc1	-0.158%
CCCNC(=O)N1[C@@H]2CN(C)c3ccccc3[C@@H]2[C@@H]1CO	9.21%
CCc1ccc(CNC(=O)C2CCCN(c3nc4ccccc4o3)C2)cc1 (configuration not stated)	28.3%
Nc1ccc(C(=O)OCC(=O)NC2CCS(=O)(=O)C2)cc1[N+](=O)[O-] (configuration not stated)	-3.1%
COc1ccccc1-c1ccc2c(c1)O[C@@H](CN(C)CC1CCOCC1)[C@H](C)CN([C@@H](C)CO)S2(=O)=O	-91.2%
